Assay [1] addresses Ubiquitin carboxyl-terminal hydrolase 2 (Homo sapiens) (UniProt O75604). As to the kind of experiment: qHTS Validation Assay for Inhibitors of Ubiquitin-specific Protease USP2a Using CHOP2 as the Reporter (AID 463106). The gist of the method: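 USP2 core (10 nM final) was preincubated with compound 30 min at RT in pH 8.0 Tris/CaCl2/beta-ME/CHAPS buffer. Ub-CHOP2 and reporter substrate (25 nM final each) were then added, with fluorescence (Ex 485/Em 531) read after 60 min. Data were normalized to NEM full inhibition and fitted to concentration-response curves.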
(Quantitative high-throughput screening tests each substance at several concentrations.)

Assay [2] concerns the target DNA polymerase III PolC-type (Bacillus subtilis (strain 168)) (UniProt P13267). As to the kind of experiment: qHTS Validation Assay for the Inhibitors of DNA Replication in Gram-Positive Bacteria (AID 485295).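 Note: reconstituted holoenzyme with PolC plus beta clamp SSB and primase; PicoGreen fluorescence of double-stranded DNA made on primed circular M13 template; series mostly up to about 57 µM.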 Summed up:
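Primed replication of single-stranded M13Gori by a four-protein B. subtilis holoenzyme is measured at room temperature. Double-stranded product is quantified by PicoGreen fluorescence after an EDTA stop; inhibition is scaled between DMSO and EDTA controls.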

Assay [3] in a line: qHTS Validation Assay to Find Inhibitors of Chronic Active B-Cell Receptor Signaling (AID 485345; active = well fitted curve in the direction sought with a large enough effect in the main read-out, with a control signal flat, not every such curve was filed as active). Summed up: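 TMD8 ABC-DLBCL cells stably carrying doxycycline-inducible IkappaBalpha–green luciferase fusion plus unfused red luciferase; compounds 46 uM to 3 nM, 4 h at 37C with doxycycline. Corrected green/red luminescence ratio normalized to 10 uM MG-132 and basal cell wells; curves fitted.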

The target of assay [4] is Beta-2 adrenergic receptor (Homo sapiens) (UniProt P07550). As to the kind of experiment: qHTS validation assay of beta-arrestin-biased ligands of beta2-adrenergic receptor (AID 485366). The gist of the method: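 Luminescence from a tTA-responsive luciferase, induced when recombinant beta-arrestin is recruited to recombinant beta2-AR, served as the agonism signal. Cells were exposed to compound for 18 hr at 37 degrees C; titrations spanned up to 46 microM.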
Beta-2 adrenergic receptor (Homo sapiens), sequence (P07550 whole entry, looked up): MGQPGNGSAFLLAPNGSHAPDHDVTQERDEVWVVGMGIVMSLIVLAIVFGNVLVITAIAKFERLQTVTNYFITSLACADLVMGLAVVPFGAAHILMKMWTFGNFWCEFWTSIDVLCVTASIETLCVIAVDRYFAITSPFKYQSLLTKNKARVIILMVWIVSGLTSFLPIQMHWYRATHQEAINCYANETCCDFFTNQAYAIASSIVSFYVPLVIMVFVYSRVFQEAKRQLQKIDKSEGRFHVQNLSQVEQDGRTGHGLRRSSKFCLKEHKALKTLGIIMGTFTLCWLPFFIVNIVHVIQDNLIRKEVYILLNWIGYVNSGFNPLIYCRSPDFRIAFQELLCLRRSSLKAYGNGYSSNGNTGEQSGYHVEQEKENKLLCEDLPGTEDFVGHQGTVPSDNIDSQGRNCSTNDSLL

Assay [5] addresses ATP-dependent 6-phosphofructokinase (Trypanosoma brucei brucei) (UniProt O15648). Nature of the assay: qHTS Validation Assay to Find Inhibitors of T. brucei phosphofructokinase (AID 485368). Note: potency is the fitted concentration of half-maximal effect. The gist of the method: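 Activity was normalized between 1x (1.25 nM) PFK wells as no inhibition and enzyme-free wells as full inhibition, from luminescence after ADP-Glo detection of ADP made from 0.5 mM F6P and 0.1 mM ATP over 45 min.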

The nature of assay [6]: Quantitative high throughput screen for delayed death inhibitors of the malarial parasite plastid, 96 hour incubation (AID 488745). Note: nearly all actives have a fitted effect of over 70% in size. Note: potency is the fitted concentration of half-maximal effect. The gist of the method: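 Luciferase-expressing P. falciparum in erythrocytes (2% hematocrit, 0.1% parasitemia) incubated with compound for 96 h at 37 C, 5% CO2, in RPMI 1640 with 0.5% Albumax. Growth inhibition read as decreased luminescence.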

Assay [7] can be described thus: Quantitative high throughput screen for delayed death inhibitors of the malarial parasite plastid, 48 hour incubation (AID 488752). Note: nearly all actives have a fitted effect of over 65% in size. The gist of the method:
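Erythrocytes infected with firefly luciferase-expressing P. falciparum (2% hematocrit, 0.1% parasitemia) cultured with compound for 48 h at 37 C, 5% CO2, in RPMI 1640/0.5% Albumax. Growth inhibition read as loss of luminescence.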

Assay [8] addresses Thioredoxin reductase 1, cytoplasmic (Rattus norvegicus) (UniProt O89049). Nature of the assay: qHTS Assay for Substrates of Mammalian Selenoprotein Thioredoxin Reductase 1 (TrxR1) (AID 488772).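 Note: NADPH fluorescence in the first read after selenite addition and not the 8 min delta; series mostly up to about 57 µM; a drop in NADPH fluorescence below the no-compound background marks a TrxR1 substrate.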 Summed up:
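Quantitative HTS in Tris-HCl buffer at pH 7.5 with EDTA and Tween-20, using rat TrxR1, 400 uM NADPH and 400 uM selenite (final). A fall in initial NADPH fluorescence relative to background marked substrate behaviour.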

The target is the same in assay [9]. As to the kind of experiment: qHTS Assay for Inhibitors of Mammalian Selenoprotein Thioredoxin Reductase 1 (TrxR1) (AID 488773).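 Note: drop in NADPH fluorescence over an 8 min run after selenite addition; series mostly up to about 57 µM; nearly all actives have a fitted effect of over 40% in size.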 Particulars: Potency: inhibition. Summed up: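 Steps: enzyme (90 nM) plus NADPH (400 uM final), 5 min at ~22 deg C; compound added, 15 min; selenite (400 uM final) added; fluorescence followed for 8 min. Concentration-response curves derived from the normalized delta values.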

The target in assay [10] is Flap endonuclease 1 (Homo sapiens) (UniProt P39748). Nature of the assay: qHTS Validation Assay for the Inhibitors of Human Flap endonuclease 1 (FEN1) (AID 488816). The gist of the method: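 Human FEN1 (10 nM) preincubated 15 min at room temperature with compounds, then flap DNA substrate added at 50 nM final. Fluorescence read at 0 and 15 min; concentration-response fitted with four-parameter Hill equation.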
Flap endonuclease 1 (Homo sapiens), sequence (P39748 whole entry, looked up): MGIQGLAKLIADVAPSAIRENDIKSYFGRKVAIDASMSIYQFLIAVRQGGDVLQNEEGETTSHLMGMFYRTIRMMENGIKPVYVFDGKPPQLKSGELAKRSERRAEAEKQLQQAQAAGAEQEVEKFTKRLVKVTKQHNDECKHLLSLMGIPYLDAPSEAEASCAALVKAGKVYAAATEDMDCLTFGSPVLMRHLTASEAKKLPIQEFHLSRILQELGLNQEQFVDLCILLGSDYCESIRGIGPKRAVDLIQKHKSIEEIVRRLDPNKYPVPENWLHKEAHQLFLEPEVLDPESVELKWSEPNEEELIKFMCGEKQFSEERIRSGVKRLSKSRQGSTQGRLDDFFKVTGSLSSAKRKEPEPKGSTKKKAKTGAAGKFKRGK

The target of assay [11] is M-phase phosphoprotein 8 (Homo sapiens) (UniProt Q99549). As to the kind of experiment: qHTS Validation Assay for Inhibitors for MPP8 Chromodomain Interactions with Methylated Histone Tails (AID 488949). Note: nearly all actives have a fitted effect of over 55% in size. Note: potency is the fitted concentration of half-maximal effect. The gist of the method:
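Disruption of the preformed MPP8–trimethyl-H3K9 peptide complex (both 50 nM, 30 min, RT) is measured after 30 min compound exposure, using AlphaScreen proximity beads; aurintricarboxylic acid titration serves as plate control.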

In assay [12] the target is Chromobox protein homolog 1 (Homo sapiens) (UniProt P83916). Nature of the assay: qHTS Validation Assay for Inhibitors of HP1-beta Chromodomain Interactions with Methylated Histone Tails (AID 488953).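 Note: loss of AlphaScreen luminescence from HP1-beta binding biotinylated H3K9me3 peptide; series mostly up to about 110 µM; nearly all actives have a fitted effect of over 50% in size.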 The gist of the method:
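HP1-beta (50 nM) preformed 30 min with biotinylated H3(1-18)K9me3 peptide (50 nM) in PBS pH 7.4, 0.01% Tween-20. Compounds added for 30 min at room temperature. Complex disruption read by AlphaScreen with streptavidin donor/nickel chelate acceptor beads (10 ug/mL each).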

The target of assay [13] is Methanococcus maripaludis chaperonin (MmCpn) (UniProt Q6LX38). Nature of the assay: High-Throughput Screening for Modulators of Cytosolic Chaperonin Activity: MmCpn Primary Screen (AID 488978).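 Note: 50 nM MmCpn enzyme hydrolysing 30 µM ATP at 37 °C.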 Summed up: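 Measures ATPase turnover of the M. maripaludis chaperonin (50 nM final) against 30 uM ATP over 10 min at 37C, with compound added 5 min beforehand at room temperature. ADP is quantified by HTRF immunodetection.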
Methanococcus maripaludis chaperonin (MmCpn), sequence (Q6LX38 1-543): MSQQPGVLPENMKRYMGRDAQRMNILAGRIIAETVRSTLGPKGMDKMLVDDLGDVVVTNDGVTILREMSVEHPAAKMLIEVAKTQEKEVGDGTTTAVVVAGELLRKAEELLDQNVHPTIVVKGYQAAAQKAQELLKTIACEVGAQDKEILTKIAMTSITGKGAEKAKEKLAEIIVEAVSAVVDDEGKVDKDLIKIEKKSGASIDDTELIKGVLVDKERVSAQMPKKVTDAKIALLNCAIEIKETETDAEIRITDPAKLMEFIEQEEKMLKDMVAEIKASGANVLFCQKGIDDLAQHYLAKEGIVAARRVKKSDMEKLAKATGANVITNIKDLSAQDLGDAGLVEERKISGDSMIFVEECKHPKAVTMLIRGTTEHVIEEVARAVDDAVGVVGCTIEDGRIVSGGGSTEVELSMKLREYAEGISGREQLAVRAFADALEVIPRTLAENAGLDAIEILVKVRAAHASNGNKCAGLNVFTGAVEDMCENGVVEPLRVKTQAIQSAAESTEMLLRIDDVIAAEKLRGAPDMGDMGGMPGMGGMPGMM

Assay [14] has as its target Transient receptor potential cation channel subfamily V member 1 (Homo sapiens) (UniProt Q8NER1). As to the kind of experiment: HTS Assay for Compounds that Act as Enhancers of the Vanilloid Receptor 1 (AID 488979). The gist of the method:
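TRPV1 cells loaded with Fluo-8 calcium dye; compound added and Ca2+ signal (ex 480/em 520 nm) followed 3 min, then capsaicin at EC20 added and read 2 more min to detect enhancement.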

In assay [15] the target is Thyrotropin receptor (Homo sapiens) (UniProt P16473). As to the kind of experiment: qHTS Assay for Antagonists of the Thyroid Stimulating Hormone Receptor (AID 488980). Note: series mostly up to about 58 µM. Summed up: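 Cells expressing human TSHR (HEK293) are dispensed in HBSS/HEPES containing 70 uM RO 20-1724, compound is added, then TSH at EC80 (4 nM final). Antibody in lysis buffer follows, 30 minutes at room temperature before HTRF detection.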

The target in assay [16] is D(1A) dopamine receptor (Homo sapiens) (UniProt P21728). Nature of the assay: HTS Assay for Allosteric Agonists of the Human D1 Dopamine Receptor: Primary Screen for Agonists (AID 488981). Summed up: (§1)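 Tetracycline-induced HEK293 Trex D1 cells with forced coupling to calcium, loaded with no-wash calcium dye; kinetic fluorescence read 180 s after compound addition for agonism, then a further 180 s after an EC20 dopamine challenge for potentiation.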

For assay [17] the target is unchanged. Nature of the assay: HTS Assay for Allosteric Agonists of the Human D1 Dopamine Receptor: Primary Screen for Potentiators (AID 488982). The gist of the method:
as §1

Assay [18] has the same target. Nature of the assay: HTS Assay for Allosteric Agonists of the Human D1 Dopamine Receptor: Primary Screen for Antagonists (AID 488983).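 Note: calcium flux response to an EC80 dopamine challenge measured with no-wash dye; nearly all actives have a fitted effect of over 65% in size.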 Note: potency is the fitted concentration of half-maximal effect. Summed up:
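Tetracycline-induced HEK293 T-REx D1 line, force-coupled to calcium flux, read with no-wash calcium dye. Compound added after 10 s baseline, read 180 s for agonism, then EC80 dopamine added and read a further 180 s.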

Assay [19] has as its target Tumor susceptibility gene 101 protein (Homo sapiens) (UniProt Q99816). As to the kind of experiment: qHTS Validation Assay for Iinhibitors of HIV-1 Budding by Blocking the Interaction of PTAP/TSG101 (AID 485342; calls by dose curve). The gist of the method: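 Fluorescence anisotropy measured PTAP-Tsg101 interaction. Final concentrations were 10 uM protein domain and 50 nM labeled peptide, equilibrated 20 min at room temperature.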

SMILES strings stand for the structures. Results filed as inconclusive are left out. Where a structure was tested more than once in an assay, its records may differ in their call. Calls of active or inactive are those of the source. Unless noted, calls come from the whole dose curve; as a rule, active = well fitted curve in the direction sought with a large enough effect; inconclusive = small, poorly fitted or top-dose-only effect, or another doubt; inactive = no such curve, though single readings can be large; an effect the other way counts as inactive or inconclusive.

DNA polymerase III PolC-type (Bacillus subtilis (strain 168)), sequence (P13267 whole entry, looked up): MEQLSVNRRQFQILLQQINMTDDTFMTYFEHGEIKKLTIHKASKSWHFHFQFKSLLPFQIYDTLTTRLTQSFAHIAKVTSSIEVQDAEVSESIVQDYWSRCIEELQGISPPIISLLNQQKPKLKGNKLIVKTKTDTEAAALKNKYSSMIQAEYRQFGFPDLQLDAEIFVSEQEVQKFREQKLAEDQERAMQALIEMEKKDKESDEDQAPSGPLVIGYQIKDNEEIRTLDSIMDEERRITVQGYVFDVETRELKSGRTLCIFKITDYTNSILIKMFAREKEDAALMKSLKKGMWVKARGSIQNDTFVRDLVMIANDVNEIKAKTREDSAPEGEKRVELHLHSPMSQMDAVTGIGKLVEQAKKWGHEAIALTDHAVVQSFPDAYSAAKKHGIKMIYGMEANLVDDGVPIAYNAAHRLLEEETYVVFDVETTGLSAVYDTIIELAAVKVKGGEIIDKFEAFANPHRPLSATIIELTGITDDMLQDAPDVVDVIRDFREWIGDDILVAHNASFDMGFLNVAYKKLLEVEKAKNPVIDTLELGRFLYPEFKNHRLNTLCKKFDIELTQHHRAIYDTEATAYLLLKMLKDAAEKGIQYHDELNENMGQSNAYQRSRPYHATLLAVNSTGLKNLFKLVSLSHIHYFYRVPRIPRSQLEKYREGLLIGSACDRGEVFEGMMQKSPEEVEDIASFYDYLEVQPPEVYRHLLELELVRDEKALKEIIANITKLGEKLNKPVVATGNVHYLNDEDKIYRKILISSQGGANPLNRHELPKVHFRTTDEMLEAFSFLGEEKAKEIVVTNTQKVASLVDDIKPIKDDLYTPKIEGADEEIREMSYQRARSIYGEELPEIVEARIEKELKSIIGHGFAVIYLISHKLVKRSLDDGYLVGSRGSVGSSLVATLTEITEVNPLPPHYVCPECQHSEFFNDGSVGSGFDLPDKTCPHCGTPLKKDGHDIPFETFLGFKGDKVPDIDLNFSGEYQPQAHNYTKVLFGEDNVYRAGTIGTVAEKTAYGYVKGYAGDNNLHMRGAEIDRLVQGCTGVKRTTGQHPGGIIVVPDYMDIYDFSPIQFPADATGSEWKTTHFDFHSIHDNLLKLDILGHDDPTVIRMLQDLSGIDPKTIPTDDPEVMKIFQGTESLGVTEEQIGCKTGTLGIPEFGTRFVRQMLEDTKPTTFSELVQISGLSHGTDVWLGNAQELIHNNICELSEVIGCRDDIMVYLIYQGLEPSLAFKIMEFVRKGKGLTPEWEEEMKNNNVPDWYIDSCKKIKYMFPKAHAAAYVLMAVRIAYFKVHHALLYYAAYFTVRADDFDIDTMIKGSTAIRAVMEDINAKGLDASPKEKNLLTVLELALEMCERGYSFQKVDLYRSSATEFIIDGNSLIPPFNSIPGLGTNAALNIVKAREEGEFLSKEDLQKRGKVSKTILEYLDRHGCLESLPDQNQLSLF
M-phase phosphoprotein 8 (Homo sapiens), sequence (Q99549 whole entry, looked up): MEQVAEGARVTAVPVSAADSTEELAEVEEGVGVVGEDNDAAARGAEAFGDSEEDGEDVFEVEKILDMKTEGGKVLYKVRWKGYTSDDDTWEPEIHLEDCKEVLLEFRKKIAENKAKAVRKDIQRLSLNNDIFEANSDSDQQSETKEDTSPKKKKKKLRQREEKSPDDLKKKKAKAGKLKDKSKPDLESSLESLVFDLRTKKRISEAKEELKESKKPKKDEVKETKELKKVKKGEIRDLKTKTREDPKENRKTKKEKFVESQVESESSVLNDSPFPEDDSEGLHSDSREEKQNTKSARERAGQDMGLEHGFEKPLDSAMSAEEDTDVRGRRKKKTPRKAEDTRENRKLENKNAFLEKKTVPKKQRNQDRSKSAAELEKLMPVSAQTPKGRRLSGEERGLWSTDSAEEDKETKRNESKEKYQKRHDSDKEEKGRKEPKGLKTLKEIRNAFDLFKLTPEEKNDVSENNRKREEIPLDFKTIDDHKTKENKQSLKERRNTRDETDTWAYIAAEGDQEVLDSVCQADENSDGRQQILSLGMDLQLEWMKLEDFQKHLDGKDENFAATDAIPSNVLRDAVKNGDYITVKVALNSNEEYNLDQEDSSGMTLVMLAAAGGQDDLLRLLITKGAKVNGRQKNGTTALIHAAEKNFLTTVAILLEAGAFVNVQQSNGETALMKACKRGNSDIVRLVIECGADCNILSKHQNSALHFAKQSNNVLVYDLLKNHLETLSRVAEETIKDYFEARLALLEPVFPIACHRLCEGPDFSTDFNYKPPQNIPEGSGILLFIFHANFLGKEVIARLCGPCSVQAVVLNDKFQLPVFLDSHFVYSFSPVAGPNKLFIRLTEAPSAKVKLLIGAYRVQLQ
Thioredoxin reductase 1, cytoplasmic (Rattus norvegicus), sequence (O89049 whole entry, looked up): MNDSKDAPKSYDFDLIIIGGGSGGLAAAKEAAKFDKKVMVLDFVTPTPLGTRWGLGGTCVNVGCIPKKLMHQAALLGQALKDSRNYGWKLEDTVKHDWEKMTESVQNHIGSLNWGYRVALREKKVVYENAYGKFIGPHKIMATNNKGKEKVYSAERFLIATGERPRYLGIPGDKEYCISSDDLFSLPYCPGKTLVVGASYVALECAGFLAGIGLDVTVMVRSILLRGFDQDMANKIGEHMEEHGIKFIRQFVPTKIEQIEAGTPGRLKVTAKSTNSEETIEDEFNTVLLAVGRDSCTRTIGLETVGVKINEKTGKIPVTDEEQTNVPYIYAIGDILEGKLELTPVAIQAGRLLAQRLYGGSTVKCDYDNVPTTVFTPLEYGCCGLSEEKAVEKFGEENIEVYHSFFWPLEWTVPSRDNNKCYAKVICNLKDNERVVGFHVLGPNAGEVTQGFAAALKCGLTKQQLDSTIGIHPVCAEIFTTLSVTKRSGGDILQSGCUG
Ubiquitin carboxyl-terminal hydrolase 2 (Homo sapiens), sequence (O75604 whole entry, looked up): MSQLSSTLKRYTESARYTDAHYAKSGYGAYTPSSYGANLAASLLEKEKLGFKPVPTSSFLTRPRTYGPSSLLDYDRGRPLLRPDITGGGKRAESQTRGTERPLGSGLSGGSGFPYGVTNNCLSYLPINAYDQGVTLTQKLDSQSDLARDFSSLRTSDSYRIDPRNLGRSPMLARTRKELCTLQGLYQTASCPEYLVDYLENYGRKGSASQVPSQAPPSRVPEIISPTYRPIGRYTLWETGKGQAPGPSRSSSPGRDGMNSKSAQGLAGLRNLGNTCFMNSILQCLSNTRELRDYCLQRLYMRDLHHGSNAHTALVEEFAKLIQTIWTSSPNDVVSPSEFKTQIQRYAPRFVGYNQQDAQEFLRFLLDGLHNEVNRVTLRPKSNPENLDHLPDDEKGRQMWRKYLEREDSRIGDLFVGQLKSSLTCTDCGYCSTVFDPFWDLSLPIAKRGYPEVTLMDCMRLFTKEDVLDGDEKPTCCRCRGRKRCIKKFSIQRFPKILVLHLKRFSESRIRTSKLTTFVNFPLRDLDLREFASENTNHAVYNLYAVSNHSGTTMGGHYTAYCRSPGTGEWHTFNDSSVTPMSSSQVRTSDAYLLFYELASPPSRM
Chromobox protein homolog 1 (Homo sapiens), sequence (P83916 whole entry, looked up): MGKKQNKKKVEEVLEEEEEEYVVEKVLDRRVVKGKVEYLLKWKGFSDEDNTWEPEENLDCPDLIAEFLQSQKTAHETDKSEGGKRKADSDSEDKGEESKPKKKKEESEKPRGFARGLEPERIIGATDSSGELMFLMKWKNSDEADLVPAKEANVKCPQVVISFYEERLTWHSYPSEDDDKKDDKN

For the molecule `NC(=O)OCC(COC(N)=O)c1ccccc1`, the Potency result in assay [1], in assay [2], in assay [3], in assay [5], in assay [6] and in assay [7] was “inactive” in each case. The Potency entry in [9], in [10], in assay [11], in assay [12], in [16] and in assay [17] was “inactive” in each case. The Potency result in assay [18] is “inactive”. Besides, the result in assay [4], in [8], in assay [13], in assay [14] and in [15] was inactive.

For `Nc1nnc(-c2cccc(Cl)c2Cl)c(N)n1`, the Potency entry in assay [1], in assay [2], in assay [3], in [5], in [6] and in assay [9] was “inactive” in each case. Also, the Potency entry in [10], in [11], in [12], in assay [16] and in assay [18] was “inactive” each time. Moreover, the outcome in assay [4], in [13], in assay [14] and in assay [15] was inactive.

As to `COC(=O)Nc1nc2ccc(C(=O)c3cccs3)cc2[nH]1`, the Potency entry in [1], in [2], in assay [9], in [11], in assay [12] and in [16] was “inactive” throughout. For the same molecule, the Potency result in [17] and in [18] was “inactive” in each case. Besides, the outcome in assay [19], in assay [4], in assay [8], in [13], in assay [14] and in assay [15] was inactive.

For the molecule `CN(Cc1cnc2nc(N)nc(N)c2n1)c1ccc(C(=O)N[C@@H](CCC(=O)O)C(=O)O)cc1`, the Potency entry in assay [1], in assay [2], in assay [3], in [6], in assay [9] and in [10] was “inactive” in each case. Further, the Potency entry in [16], in assay [17] and in assay [18] was “inactive” each time. Also, the molecule was called inactive in assay [4], in assay [8], in assay [13], in assay [14] and in assay [15]. The Potency is 37.9 µM (active) in assay [5]; 79.4 µM (active) and inactive in assay [11].

For the molecule `Cc1cc(C(C)(C)C)cc(C)c1CC1=NCCN1`, the Potency entry in [1], in assay [2], in [3], in assay [5], in assay [6] and in assay [7] was “inactive” each time. Moreover, the Potency entry in [10], in assay [12], in assay [16], in [17] and in [18] was “inactive” in each case. The result in assay [4], in assay [8], in assay [13], in assay [14] and in assay [15] was inactive.

Regarding `CN1CCC(=C2c3ccccc3C=Cc3ccccc32)CC1`, the Potency entry in [1], in assay [2], in assay [3], in assay [5], in [9] and in assay [11] was “inactive” throughout. Also, the Potency entry in [16] and in assay [17] was “inactive” throughout. Moreover, the outcome in assay [4], in assay [8] and in assay [15] was inactive.

Consider `CN(C)CCC=C1c2ccccc2C=Cc2ccccc21`, for which the Potency result in assay [1], in assay [2], in assay [5], in assay [9], in [10] and in assay [11] was “inactive” in each case. The Potency result in assay [12], in [16] and in assay [17] was “inactive” in each case. In addition, the call in assay [19], in [4], in assay [8], in [13] and in assay [15] was inactive. Further, the Potency in assay [18] is 1 µM (active).

In the case of `COc1cc2nc(N3CCN(C(=O)C4COc5ccccc5O4)CC3)nc(N)c2cc1OC` (centres undefined), the Potency entry in assay [1], in assay [2], in assay [5], in assay [9], in assay [11] and in [16] was “inactive” throughout. Further, in [17], the Potency result is “inactive”. For the same molecule, the call in [19], in [4], in assay [8], in assay [13], in assay [14] and in [15] was inactive. In assay [6], the Potency was 3.29 µM (active).

The values are drawn from PubChem BioAssay (NCATS).
